Results: the supplement of paper PMC12632987
The full ranking holds about 2,300 sequences; the median of “median log2 fold change of GCK-ALFA target abundance (FLAG IP / Myc IP barcode read proportion)” is about 0.095, and the lowest 2% start at about -0.47. Many of the other results were omitted from the sample, so the lowest values are more common in it than they were.

B1: LC3A_28_811 (protein)
chain: SHVDEVIAAVKEEGEKLKNSKEDVLLEVRVSGDITVEEAERLMDAIEEIARELAKNRKVYIVITAEEPISQEVLDTILDRAEEIEEKYPNVSVIVALPEE
B2: LC3A_3_1711 (protein)
chain: GEELIEEAEKILKEKGLSEETKKAVLEALKALLEKGYINAAKELIKLLKEAKDLSDEVILDFAKDVLEYVKTEDVSEEETIKKIKEEYEIAKNEEEIEEL
B3: LC3A_free_46_2301 (protein)
chain: IKVEIDIYFGAAPLEKIEEAAKRLTETAEKKAKELGAEVEIEVKITKNEDGTYTLEIRITAKVKTLEDANKFIQAISDKVDEINKELGIAAIMSIEVIEE
B4: LC3A_3_1472 (protein)
chain: LEERLEEVLKRLREAGASEEVLEAVREAYEKLKELGHEEAAKTFIEEMEKLVGLPSELLLAFAEDVLAAVEKYADDPEKLIEEIKSIAAATRNEAEIIEL
B5: LC3A_28_903 (protein)
chain: SPALESAEKALKEVKKAVAAGNQEPLVLEVKAPSTQEDVDKLLKLLEEIAEEASKLKGVSIIIDIDESVSQENRDRIIDKAEELEEKYPNVTIIIALPES
B6: LC3A_17_539 (protein)
chain: KEELKEELKKLIEEAEKLVEEVKPYIPEEAEKAKKRLKEAKKLLEEGKLKEAAELLAETADEMADAVSETEWEDPLKRTLLELEFDSLAIEAESILLKLE
B7: LC3A_28_1059 (protein)
chain: MSIEEELEEALEEAREAVERGEEALIELTIDEDATEEDVELVLETMEEIAELTKDLPRTTIVVDVDHKNKEEVTKLVSEKGDRLEKRYPNVTVIIALSEE
B8: LC3A_28_671 (protein)
chain: SALEEQLEKALAEAKKLAAKGEPGVIVIEVPGDATEEEIERLIKTLEEIAEILKDVKGSAIVIELDKDLKEEHRQRIIDAAERINEKYPNVTVIIAMEER
B9: LC3A_45_1922 (protein)
chain: MYEATLDLLVPKELAEEAYELIKKLLEELEKKRGPNFKVDYETLDASYEASKDEEDVYLEVKIYAPTEEEALDAAIEIEEELSKELGGKVASIISVKKVP
B10: LC3A_28_979 (protein)
chain: SALEKELAAKIAEAKKAAAAGEPAVITIKVSGDTNEEQLAKIIETLEEIAEILKDVKGSAIIIDIDRGVDPKHKQKLIDKGEEIEKKYPNVTVIFALEEE
B11: LC3A_36_1337 (protein)
chain: MVVIVLSAASEEVRAAEEAHYRAKGATVFAVAVEDLDEATKEEILAVVKAAGPDADIIIVAVAETEEGLAKVLKKASELADYIEEETGRTVIIEVDLVEK
B12: LC3A_141_370 (protein)
chain: KTVTFTKTFTNSSLDEVIAGMEELEKEVLAAHEKLGGGKVKVTVTVTIKNSKTGETKVIKEEFEADKETLEMIMEGVLIEAASARLTENANITVTVTLEA
B13: LC3A_28_1047 (protein)
chain: SELEENAEKAIAEARKQLEQGEEAVVTLKVPDMPTEEAVRIFRETLERLIALSKEYGGKKISVVVDFDGDQETFDAIVDIAEEAEKADPNLTVIVALSEE
B14: LC3A_28_815 (protein)
chain: MTAEEIIKQIREQAEKGKQSDEMVLIEVKISGTITEEEAKEIMEVIREESAELAKDRPVAVLIDLEAPISQEVIDLIADMAEEIEKELPNVSVIIALPEE
B15: LC3A_free_8_2554 (protein)
chain: ISEEQKAKISEVLDKAEEEIVKKAKEMGVSEEEINELEALMGFLLQDVLDALEEGPEAALKAFEEESKLIVEYAKELGEELAKEVKKVLEEAKKEIEKIL
B16: LC3A_28_1007 (protein)
chain: MSLIEKTKEEIKKALEQAEKGEDAFLEIEIPSTATKEEVEEVLKLIEEAAKEVSKLEGVKLYVVIDDSGSPEIHDLVVDRADEIEEKYPNVSVIIAYDDK
B17: LC3A_free_46_2383 (protein)
chain: YKAEIDIDFGAMDKETAEKIAEEIKKAAEEISKKYGVKVEVEVEIIEDEDGNYYLRVKITIEGEDKEKVEEAVNELIEKIDEIAEKANVSYIISVEFIDE
B18: LC3A_132_255 (protein)
chain: SKELLEKALKELKEILDKIVELLQAGKDPWPAVKELEEKAEEYAEKLSLEETEELVKESEKYAEELFAARLDPNNEEARRVLDHIEMLFESVLIEKELKS
B19: LC3A_132_254 (protein)
chain: SEELLEKALKELKELLDKIVADLKAGKDPWPTINKLYELALKYAEKLSLEETEKLAEESEKYAEELFAKELDPNDEEARRTLDIVEMLLESVLIEKELRS
B20: LC3A_132_253 (protein)
chain: SKELLEKALKELKEILDKIVELLQAGKDPWPAIKELYEKALEYAKKLSLEETEKLAEEVEAYAEKLFAERLDPNNEEARRALEHIEMLLESVLIEKELRS
B21: LC3A_28_1225 (protein)
chain: AAVDAEIAAARAAMAAAAAAGEEATITVKITGKTTLADVKRLMEALRAIVAEHAHLPRISIIIDLSGKVTQEQIDAAAEGGERIEKEFPNVTVILALDEN
B22: LC3A_28_983 (protein)
chain: MDPREQVEELIKKAKEAAAKGEATVFTITVTSTATEEDIELITEGLKEIAEILKDVKGSAIIVDVESGVPEEYIDKIAETMEEIEKANPNVTTIIALDED
B23: LC3A_free_8_2473 (protein)
chain: SVQELVDQITALLDELEEKVREKAKELGVDELDILELELEIGSLIADLISASDGTIEEVKEIAEEGLEEIEELAKELSEEIAEIVRETREKILALLEAAE
B24: LC3A_free_0_2120 (protein)
chain: KKTVVEVVIILDDSTSEEKAKEIHEKLKEEAEKLAKENGGELKSSLSKSDGSYIITLEITFDTEDIDLALEVERKLVEIAEKILKEANVEATIYSSVYLE
B25: LC3A_free_39_2213 (protein)
chain: SEEELEELLKKVAEESGLDYEYIKKKIEEIQKVAGLSLEQMKKIVEAILEAVKEGANAEEILERILALAKELKAAGKSPEEIAKALLEEVEDYRNLIPLD
B26: LC3A_free_39_2211 (protein)
chain: SEEELEELLKKVAEESGLDYEYIRERVEEIRRVAGLSLEQMLELVKAILEAVREGADAEEILEEVLALAKELVAAGKSPEEIAEALLEEVEDFRNLIPLD
B27: LC3A_free_0_2116 (protein)
chain: KKTVVEVLVILDESTTEEEAKKAYEELKKKAEEIAKKYGWEVKVELSKSDGSWIITVTLTSDSTDIDKALEIARELSDAAEEIAKELGLDATIYESVYLE
B28: LC3A_28_1087 (protein)
chain: SELEEQLKKALEEAKKAKEEGKEVTLEITVPDTATEEDIELVKETLKEIAEIAKELPSLSVVINLTGKNAQAKATELSAHAEELEKEVPNLTVIIALDED
B29: LC3A_3_1520 (protein)
chain: MEEIEKEIIKLLKEAGASEETIEKAKELLKLLRERGYLNAMKTLLEELKELKDAPVETIEAFVKDVLELVKTEDLSEEELSKRIKELATIAKNDAEIEEL

target: MAP1LC3A, Q9H492; assay: median log2 fold change of GCK-ALFA target abundance (FLAG IP / Myc IP barcode read proportion) (log2 ratio); each designed protein is fused to an ALFA-tag nanobody in HEK293 cells to bring the named protein to FLAG-tagged glucokinase (GCK); Myc marks an untargeted standard; higher = target protein stabilised (more abundant); conditions: target protein: 3xFLAG-MCP-GCK-ALFA reporter; HEK293 landing pad (RPLP)
In short: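 Binders fused to an ALFA nanobody were recombined as a library into HEK293 landing-pad cells, which were induced with 2 μg mL^−1 doxycycline and then transfected to express a FLAG-tagged target and a Myc-tagged standard. After 48 h, circular RNA barcodes recovered by anti-FLAG and anti-Myc immunoprecipitation of lysates were reverse transcribed, amplified and sequenced. Each binder's target abundance is the median log2 ratio of FLAG to Myc barcode read proportions, from barcodes present at ≥10^−7 in both replicates, binders carrying ≥3 barcodes per replicate, a 10^−6 pseudocount and pooled replicates.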

| Binder | median log2 fold change |
| --- | --- |
| B1 | -0.124 |
| B2 | -0.0281 |
| B3 | -0.0458 |
| B4 | 0.213 |
| B5 | -0.303 |
| B6 | -0.51 |
| B7 | -0.148 |
| B8 | 0.0757 |
| B9 | -0.405 |
| B10 | -0.00812 |
| B11 | 0.15 |
| B12 | -0.474 |
| B13 | -0.153 |
| B14 | -0.179 |
| B15 | -0.0712 |
| B16 | -0.353 |
| B17 | 0.115 |
| B18 | 0.276 |
| B19 | -0.669 |
| B20 | 0.0444 |
| B21 | 0.191 |
| B22 | -0.2 |
| B23 | -0.379 |
| B24 | -0.12 |
| B25 | 0.203 |
| B26 | -0.819 |
| B27 | -0.122 |
| B28 | 0.251 |
| B29 | 0.547 |
